Measured values reported in the supplement of paper PMC7411054.
Counter-ions that a name gives are not always drawn.

Assays:
Conditions in all cases: treatment time: 24 h
A549-ACTB-RAB5A [1] = assay: lowest phenotypically active concentration; higher = less potent
Outline: (§1)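 Two criteria together defined phenotypic activity: deviation and reproducibility. Deviation meant ≥3 of 4 wells beyond the 95th percentile of Euclidean distances in solvent control wells, and reproducibility meant a median replicate Pearson correlation above the 95th percentile of non-replicates. Wells had been treated for 24 h at 0.3, 1, 3 or 9 µM in fifteen gene-edited A549, HepG2 and WPMY1 reporter lines before live imaging.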

A549-CANX-COX4 [2] = assay: as above
Outline: as §1

A549-GM130-SQSTM1 [3] = assay: as above
Outline: as §1

A549-TP53BP1-CLTA [4] = assay: as above
Outline: as §1

A549-TUBA1B-RELA [5] = assay: as above
Outline: as §1

HepG2-GM130-SQSTM1 [6] = assay: as above
Outline: as §1

A549-ACTB-RAB5A [7] = assay: phenotypically active (imaging signature differs from DMSO and reproducible) at any of 0.3-9 uM (binary (1 = active, 0 = inactive)); higher = active
Outline: as §1

A549-CANX-COX4 [8] = assay: as above
Outline: as §1

A549-GM130-SQSTM1 [9] = assay: as above
Outline: as §1

A549-TP53BP1-CLTA [10] = assay: as above
Outline: as §1

A549-TUBA1B-RELA [11] = assay: as above
Outline: as §1

HepG2-ACTB-RAB5A = assay: as above
Outline: as §1

HepG2-CANX-COX4 = assay: as above
Outline: as §1

HepG2-GM130-SQSTM1 [12] = assay: as above
Outline: as §1

HepG2-TP53BP1-CLTA = assay: as above
Outline: as §1

HepG2-TUBA1B-RELA = assay: as above
Outline: as §1

WPMY1-CANX-COX4 = assay: as above
Outline: as §1

WPMY1-GM130-SQSTM1 = assay: as above
Outline: as §1

WPMY1-TP53BP1-CLTA = assay: as above
Outline: as §1

WPMY1-TUBA1B-RELA = assay: as above
Outline: as §1

SMILES | lowest phenotypically active concentration (A549-ACTB-RAB5A [1]) | lowest phenotypically active concentration (A549-CANX-COX4 [2]) | lowest phenotypically active concentration (A549-GM130-SQSTM1 [3]) | lowest phenotypically active concentration (A549-TP53BP1-CLTA [4]) | lowest phenotypically active concentration (A549-TUBA1B-RELA [5]) | lowest phenotypically active concentration (HepG2-GM130-SQSTM1 [6]) | phenotypically active (A549-ACTB-RAB5A [7]) | phenotypically active (A549-CANX-COX4 [8]) | phenotypically active (A549-GM130-SQSTM1 [9]) | phenotypically active (A549-TP53BP1-CLTA [10]) | phenotypically active (A549-TUBA1B-RELA [11]) | phenotypically active (HepG2-ACTB-RAB5A) | phenotypically active (HepG2-CANX-COX4) | phenotypically active (HepG2-GM130-SQSTM1 [12]) | phenotypically active (HepG2-TP53BP1-CLTA) | phenotypically active (HepG2-TUBA1B-RELA) | phenotypically active (WPMY1-CANX-COX4) | phenotypically active (WPMY1-GM130-SQSTM1) | phenotypically active (WPMY1-TP53BP1-CLTA) | phenotypically active (WPMY1-TUBA1B-RELA)
Nc1nc(Cl)nc2c1ncn2[C@H]1C[C@H](O)[C@@H](CO)O1 [cladribine] | 3 µM | 1 µM | 1 µM | 3 µM | 1 µM | ≤ 0.3 µM | 1 (active) | 1 (active) | 1 (active) | 1 (active) | 1 (active) | 1 (active) | 1 (active) | 1 (active) | 1 (active) | 1 (active) | 1 (active) | 1 (active) | 1 (active) | 1 (active)
CC(=C/[C@@H](C)C(=O)c1ccc(N(C)C)cc1)/C=C/C(=O)NO [Trichostatin A] | ≤ 0.3 µM | ≤ 0.3 µM | ≤ 0.3 µM | ≤ 0.3 µM | ≤ 0.3 µM | ≤ 0.3 µM | 1 (active) | 1 (active) | 1 (active) | 1 (active) | 1 (active) | 1 (active) | 1 (active) | 1 (active) | 1 (active) | 1 (active) | 1 (active) | 1 (active) | 1 (active) | 1 (active)
Cc1c(NC(=O)OC[C@@H]2COCCN2)cn2ncnc(Nc3ccc4c(cnn4Cc4cccc(F)c4)c3)c12 | 1 µM | 1 µM | 1 µM | ≤ 0.3 µM | 1 µM | 1 µM | 1 (active) | 1 (active) | 1 (active) | 1 (active) | 1 (active) | 1 (active) | 1 (active) | 1 (active) | 1 (active) | 1 (active) | 1 (active) | 1 (active) | 1 (active) | 1 (active)
NC(=O)Nc1cc(-c2cccc(F)c2)sc1C(=O)N[C@H]1CCCNC1 [AZD 7762 hydrochloride] | 1 µM | 1 µM | ≤ 0.3 µM | ≤ 0.3 µM | ≤ 0.3 µM | ≤ 0.3 µM | 1 (active) | 1 (active) | 1 (active) | 1 (active) | 1 (active) | 1 (active) | 1 (active) | 1 (active) | 1 (active) | 1 (active) | 1 (active) | 1 (active) | 1 (active) | 1 (active)
O=C(Nc1ccc(-c2ccnc(Nc3ccc(N4CCOCC4)cc3)n2)cc1)[C@@H]1CCCN1 | 3 µM | 9 µM | 3 µM | 9 µM | 3 µM | 3 µM | 1 (active) | 1 (active) | 1 (active) | 1 (active) | 1 (active) | 1 (active) | 1 (active) | 1 (active) | 1 (active) | 1 (active) | 1 (active) | 1 (active) | 1 (active) | 1 (active)
NCC(=O)Nc1ccc(-n2nc(C(F)(F)F)cc2-c2ccc3c(ccc4ccccc43)c2)cc1 | 1 µM | 1 µM | 1 µM | 1 µM | 1 µM | 3 µM | 1 (active) | 1 (active) | 1 (active) | 1 (active) | 1 (active) | 1 (active) | 1 (active) | 1 (active) | 1 (active) | 1 (active) | 1 (active) | 1 (active) | 1 (active) | 1 (active)
